Bioassay records: PubChem BioAssay, several laboratories
Rows were chosen to be rich in hits. Some 4.6% of all compounds tested hit in one or more screens of this group.
HSF1 inh – HSF1 inhibitors in luciferase reporter cells, primary screen, cell-based, NIH3T3, luminescence; 300,000 tested, 0.77% active; activity change, negative = inhibition, % at 7.5 µM (by protocol); NIH3T3-HGL HSE-luciferase, MG132-induced, luminescence 8 h; stronger effect = lower value;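 active = more than half of replicate wells show activity change below -50%, luminescence cut by over half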;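 note: luciferase reports HSF-1 transcriptional activity via heat shock element; 0% = median of DMSO wells and -100% = zero luminescence signal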
AHR act – AHR activators, primary screen, cell-based, luminescence, luciferase reporter, human | AHR-responsive luciferase reporter cells | activation, % at 5 µM | AID 2796, 2010 | 320,000 tested, 2.5% active | Aryl hydrocarbon receptor (Homo sapiens), P35869; in the data active = activation above about 47%;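 note: 0% = vehicle wells and 100% = reference agonist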
Target sequence (P35869 whole entry, looked up): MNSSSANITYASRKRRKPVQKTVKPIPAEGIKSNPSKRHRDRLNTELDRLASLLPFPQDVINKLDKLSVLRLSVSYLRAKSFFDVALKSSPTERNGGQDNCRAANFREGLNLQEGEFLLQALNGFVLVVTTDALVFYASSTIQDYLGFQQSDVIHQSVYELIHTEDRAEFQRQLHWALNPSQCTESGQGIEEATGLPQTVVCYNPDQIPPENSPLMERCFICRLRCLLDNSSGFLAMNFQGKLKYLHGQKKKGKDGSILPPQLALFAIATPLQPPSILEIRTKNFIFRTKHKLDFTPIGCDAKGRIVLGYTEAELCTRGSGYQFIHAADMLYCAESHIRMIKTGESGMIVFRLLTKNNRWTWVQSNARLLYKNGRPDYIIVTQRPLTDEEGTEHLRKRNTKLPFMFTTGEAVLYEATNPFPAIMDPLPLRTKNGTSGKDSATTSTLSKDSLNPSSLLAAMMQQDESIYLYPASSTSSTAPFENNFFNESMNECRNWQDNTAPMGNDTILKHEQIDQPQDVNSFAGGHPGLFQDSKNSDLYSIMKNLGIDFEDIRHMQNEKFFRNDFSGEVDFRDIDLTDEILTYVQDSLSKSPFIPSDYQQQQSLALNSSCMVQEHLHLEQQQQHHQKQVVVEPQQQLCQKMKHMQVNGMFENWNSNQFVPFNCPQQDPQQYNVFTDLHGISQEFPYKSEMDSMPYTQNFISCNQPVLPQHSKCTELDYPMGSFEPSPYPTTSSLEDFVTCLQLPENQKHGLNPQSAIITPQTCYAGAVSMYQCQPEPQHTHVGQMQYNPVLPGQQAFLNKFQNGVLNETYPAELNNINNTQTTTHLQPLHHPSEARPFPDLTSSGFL
GAA850 FXN act – FXN promoter activators, primary screen, cell-based, luciferase luminescence, HEK293 lucGAA850 | 360,000 tested, 0.56% active | AID 540364, 2011 | activation, % at 6 µM | HEK293 lucGAA850 FXN promoter luciferase reporter, 24 h; percent of 10 µM SAHA response;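 active = activation above the average of all compounds screened plus 3 SD, cutoff fixed separately per campaign, cut at about 7.5% in these data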;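 note: 0% = DMSO wells and 100% = 10 µM SAHA wells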
HSF-1 act – HSF-1 activators, primary screen, NIH3T3-HGL cells, MG132 stress, luminescence, single point; 300,000 tested, 1.7% active; activation, % at 9 µM; NIH3T3-HGL HSF-1 luciferase reporter, 8 h; 100% = twice DMSO control signal;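 active = mean replicate activation of at least 50% with a set share of replicates each reaching 50%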;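 note: 0% = median of the neutral control wells and 100% = twice that signal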
An asterisk follows results filed as active.

Screening CCOC(=O)N1CCC(NC(=O)C2CCN(C(=O)c3cc4oc(C)cc4n3Cc3c(F)cccc3Cl)CC2)CC1 returned HSF1 inh -3.3, AHR act 1.3, GAA850 FXN act 0.2 and HSF-1 act 7.5.
`Cc1csc(=Nc2ccccc2)n1C` gave HSF1 inh 1.7, AHR act -8.0, GAA850 FXN act 2.6 and HSF-1 act 7.6.
`O=C(Nc1ccc(Cl)cc1)Nc1ccc(Cl)c(Cl)c1` gave AHR act 20.7.
`COc1ccccc1C(=O)Nc1ccc(C)cc1C(=O)c1ccccc1` gave HSF1 inh -0.8, AHR act 51.6*, GAA850 FXN act -0.8 and HSF-1 act 27.4.
Screening CCC(=O)N/N=c1/sc2ccccc2n1C returned HSF1 inh 5.1, AHR act 36.0, GAA850 FXN act -0.5 and HSF-1 act 13.2.
For O=C(CCCc1ccccc1)c1ccc2c(c1)OCCO2 the results were HSF1 inh -89.1*, AHR act -8.2, GAA850 FXN act -16.8 and HSF-1 act -90.6.
CCOC(=O)N1CCN(S(=O)(=O)c2cc(Cl)c(OC)cc2Cl)CC1 was read as HSF1 inh 41.2, AHR act 3.2, GAA850 FXN act -0.7 and HSF-1 act 70.1*.
CN1C(=O)/C(=N/OC(=O)c2ccccc2)c2ccccc21 was read as HSF1 inh -1.1, AHR act 2.7, GAA850 FXN act 2.6 and HSF-1 act -0.3.
For C/C(=N\NC(N)=S)C1=CCC2C3CC[C@H]4CC(O)CC[C@]4(C)C3CC[C@]12C (some centres not stated) the results were HSF1 inh 24.6, AHR act 7.4, GAA850 FXN act 2.2 and HSF-1 act 51.5*.
COC(=O)c1ccc(NC(=O)CSc2nc(C)cc(=O)[nH]2)cc1 was read as HSF1 inh 1.2, AHR act 1.8, GAA850 FXN act -2.5 and HSF-1 act 11.7.
For CC(=O)OCCNc1nc(-c2ccccc2)nc2ccccc12 the results were HSF1 inh 0.9, AHR act 58.0*, GAA850 FXN act 0.3 and HSF-1 act -8.2.
Screening CN(C)c1ccc(NC(=O)c2ccc3nc[nH]c3c2)cc1 returned HSF1 inh 4.8, AHR act 1.5, GAA850 FXN act 4.3 and HSF-1 act 2.1.
`CCCCOC(=O)CCc1c(C)[nH]c(=O)c(C#N)c1C` gave HSF1 inh 1.9, AHR act 0.6, GAA850 FXN act -1.9 and HSF-1 act -20.6.
Screening CCC(=O)Nc1ccc(OCc2nc3ccccc3s2)cc1 returned HSF1 inh 18.2, AHR act 57.8*, GAA850 FXN act 4.7 and HSF-1 act 27.8.
Screening CC(C)(C)c1ccc(S(=O)(=O)N2CCN(c3ccccn3)CC2)cc1 returned HSF1 inh 3.1, AHR act 2.3, GAA850 FXN act 0.0 and HSF-1 act -6.9.
For CN(C)C(=C(C#N)C#N)N1CCN(c2ccc(Cl)c(Cl)c2)CC1 the results were HSF1 inh 1.8, AHR act 62.0* and GAA850 FXN act 1.9.
Cc1ccc(C(NC(=O)c2ccccc2S(C)(=O)=O)c2ccccc2)cc1 (configuration not stated) was read as HSF1 inh 0.7, AHR act 0.3, GAA850 FXN act 1.2 and HSF-1 act -3.6.
Screening COC(=O)[C@@]12CCCN1[C@H](c1ccc(-c3ccc(OC)cc3)cc1)[C@@H]1C(=O)N(C)C(=O)[C@@H]12 returned HSF1 inh -1.2, AHR act 5.5, GAA850 FXN act -0.9 and HSF-1 act 5.6.
`CCOC(=O)CSc1nc2sc(C)c(C)c2c(=O)[nH]1` gave HSF1 inh 14.8, AHR act 13.8, GAA850 FXN act 0.8 and HSF-1 act 27.7.
Screening COCCNC(=O)C(c1ccncc1)N(C(=O)c1sc(C)nc1C)c1cccc(C)c1 (configuration not stated) returned HSF1 inh 32.3, AHR act 5.4, GAA850 FXN act 1.9 and HSF-1 act 74.6*.
CC(=O)N1c2ccccc2C2(O)N=C(C)SC12 (configuration not stated) was read as HSF1 inh -0.9, AHR act 51.0*, GAA850 FXN act 2.2 and HSF-1 act 4.3.
For CCOC(=O)N1CCN(S(=O)(=O)c2ccc(C(=O)NNc3nc4c(C)cc(C)cc4s3)cc2)CC1 the results were HSF1 inh -4.7, AHR act 47.5*, GAA850 FXN act -2.0 and HSF-1 act -1.7.
For CCN(CC)c1ccc2c(Cl)c(Br)c(=O)oc2c1 the results were HSF1 inh 279.9, AHR act 53.2*, GAA850 FXN act -4.4 and HSF-1 act 325.6*.
For Cc1ccc(NC(=O)CSc2ccc(-c3cccnc3)nn2)cc1 the results were HSF1 inh -2.3, AHR act 25.4, GAA850 FXN act 0.9 and HSF-1 act 8.8.
`CCn1cnc2cc(NCc3ccc(C)cc3)ccc21` gave HSF1 inh 35.0, AHR act 34.5, GAA850 FXN act 0.7 and HSF-1 act 46.5.
For CSc1nc(N(C)C)c2ccccc2n1 the results were HSF1 inh -4.2, AHR act -1.8, GAA850 FXN act 0.1 and HSF-1 act -9.1.
CC(=O)N1CCC(C(=O)N2CCN(S(=O)(=O)c3cccs3)CC2)CC1 was read as HSF1 inh -3.1, AHR act 1.1, GAA850 FXN act 0.8 and HSF-1 act 2.8.
Screening O=c1cc(/C=C/c2c(F)cccc2Cl)[nH]c2ccccc12 returned HSF1 inh 10.7, AHR act 61.0*, GAA850 FXN act 3.7 and HSF-1 act 48.2.
O=C1CSC(c2ccco2)N1 (configuration not stated) was read as HSF1 inh -1.2, AHR act 1.4, GAA850 FXN act -1.7 and HSF-1 act -13.5.
COc1ccc(C(=O)Nc2nnc(-c3ccccc3)s2)cc1 was read as HSF1 inh 23.5, GAA850 FXN act 3.2 and HSF-1 act 6.0.
For CSc1cccc(NS(=O)(=O)c2cc(Br)cnc2N)c1 the results were HSF1 inh -61.3*, AHR act -0.8, GAA850 FXN act -0.5 and HSF-1 act -69.8.
`O=C(NC(=O)c1ccccc1O)c1ccc(C(F)(F)F)cc1` gave HSF1 inh 62.2, AHR act 16.1, GAA850 FXN act 1.8 and HSF-1 act 90.9*.
O=C(COC(=O)c1cc[n+]([O-])cc1)Nc1cccc(Cl)c1Cl was read as HSF1 inh -66.4*, AHR act 0.0, GAA850 FXN act -0.3 and HSF-1 act -70.5.
COc1cc(Cl)c(C)cc1NC(=O)CSc1ccccc1 was read as HSF1 inh -1.5, AHR act 8.8, GAA850 FXN act 2.2 and HSF-1 act 20.1.
